HT1080 IDH1KD tx – qHTS for induction of synthetic lethality in tumor cells producing 2HG: qHTS for the HT-1080-IDH1KD cell line; HT-1080 IDH1 knockdown viability, ATP luminescence, 48 h; Potency, µM (top dose mostly 46.1 µM), without a hit: at the highest dose activity, negative = toxicity, hits mostly cytotoxic; hit rate 2% among 360,000; AID 686971, 2013;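 note: potency is the fitted concentration of half-maximal effect; 0% = DMSO wells and -100% = cell-free medium wells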
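HT-1080-IDH1KD cells (IDH1 knocked down), 750/well in RPMI with 5% FBS, treated with compound 48 h at 37 degrees C. Viability by CellTiter-Glo luminescence, normalised to DMSO and no-cell wells; concentration-response curves classed.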
TDP1 cell noCPT – qHTS for Inhibitors of human tyrosyl-DNA phosphodiesterase 1 (TDP1): qHTS in cells in absence of CPT. Potency, µM (series often up to 46.2 µM), for the others: at the top dose activity change, negative = growth inhibition, most hits filed as inhibitors. DT40 Tdp1-/- hTDP1 cells, no CPT, ATP luminescence, 48 h. hit rate 15% among 420,000; note: potency is the fitted concentration of half-maximal effect; nearly all actives have a fitted effect of over 55% in size
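Cells were dispensed at 400 per well, compounds added by pin tool, plates incubated ≥48 hr at 37 °C, then CellTiter-Glo added for 30 min at room temperature before luminescence reading. Line: DT40 Tdp1-/- complemented with hTDP1; camptothecin omitted.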
IL1B secr inh – qHTS for Inhibitors of Inflammasome Signaling: IL-1-beta AlphaLISA Primary Screen; THP-1 LPS/ATP IL-1B secretion, AlphaLISA, 16 h; stronger effect = lower value; activity change, % at 57.5 µM; hit rate 4.7% among 360,000; in the data active = activity change below about -50%; inconclusive = mostly about -30% to -49%
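Secreted IL-1B measured by AlphaLISA bead assay after 16 h compound exposure of THP-1 cells; compounds (final up to 57.5 uM) added 1 h before LPS (250 ng/mL) and ATP (1.25 mM) stimulation; lower signal means less secretion.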
TDP1 cell CPT – qHTS for Inhibitors of human tyrosyl-DNA phosphodiesterase 1 (TDP1): qHTS in cells in presence of CPT; Potency, µM (series often up to 46.2 µM), without a hit: at the highest dose activity change, negative = growth inhibition, usual class: inhibitors; AID 686979, 2013; hit rate 12% among 420,000; chicken DT40 Tdp1-/-;hTDP1 cells + 20 nM CPT, ATP luminescence, 48 h; note: potency is the fitted concentration of half-maximal effect; nearly all actives have a fitted effect of over 55% in size
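Chicken DT40 Tdp1-/- cells complemented with human TDP1, 400 cells/well, exposed to compounds plus 20 nM camptothecin for at least 48 h at 37 C; viability read as ATP content by CellTiter-Glo luminescence.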
HT1080-NT tox – qHTS for induction of synthetic lethality in tumor cells producing 2HG: qHTS for the HT-1080-NT fibrosarcoma cell line; Potency, µM (titrated, usually from 46.1 µM), inactives show at the top dose activity, negative = less viability, hits mostly cytotoxic; hit rate 1.6% among 360,000; HT-1080-NT fibrosarcoma viability, CellTiter-Glo ATP luminescence, 48 h;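 note: NT is the 2HG producing partner of a matched IDH1 knockdown line; potency is the fitted concentration of half-maximal effect; 0% = DMSO-treated cells and -100% = media-only wells without cells; nearly all actives have a fitted effect of over 55% in size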
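A 48-hour cytotoxicity screen used HT-1080-NT cells plated 2 hours before compound delivery. ATP-based CellTiter-Glo luminescence measured viability, normalized to DMSO and no-cell controls.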
Starred values were filed as active, the others as inactive; [ ] = remark or other dose. In the library only some 19% were active in any assay of this set; here they are far more common. Unless noted, calls come from the whole dose curve; as a rule, active = well fitted curve in the direction sought with a large enough effect; inconclusive = small, poorly fitted or top-dose-only effect, or another doubt; inactive = no such curve, though single readings can be large; an effect the other way counts as inactive or inconclusive. Unless noted, % is set by controls: 0 for no effect and ±100 for the full control effect.

What do the screens show for `CC(=O)Nc1cccc(NC(=O)c2cc3ccccc3o2)c1`?
HT1080 IDH1KD tx: -11%; TDP1 cell noCPT: 21µM*; IL1B secr inh: -3; TDP1 cell CPT: 16µM*; HT1080-NT tox: -9%

What do the screens show for `CC1CN(C(=O)COC(=O)c2nn(-c3ccccc3)c(=O)c3ccccc23)CC(C)O1` (stereo unspecified)?
HT1080 IDH1KD tx: 1%; TDP1 cell noCPT: -20%; IL1B secr inh: 10; TDP1 cell CPT: -11%; HT1080-NT tox: 0%

How did Cc1ccc(NC(=O)CCC(=O)NNC(=O)C(c2ccccc2)c2ccccc2)c(C)c1 do in these assays?
HT1080 IDH1KD tx: -10%; TDP1 cell noCPT: -7%; IL1B secr inh: -1; TDP1 cell CPT: inconclusive; HT1080-NT tox: -4%

Results for OCC1(Cc2ccc(F)cc2)CCCN(Cc2ccc(F)cc2Cl)C1 (stereo unspecified) ?
HT1080 IDH1KD tx: inconclusive; TDP1 cell noCPT: 26µM*; IL1B secr inh: -3; TDP1 cell CPT: -23%; HT1080-NT tox: inconclusive

How did O=C(NNC(=O)c1ccccn1)c1ccc(OC(F)F)cc1 do in these assays?
HT1080 IDH1KD tx: 21µM*; TDP1 cell noCPT: 4.6µM*; IL1B secr inh: 51; TDP1 cell CPT: 5.8µM*; HT1080-NT tox: inconclusive

How did COc1ccc2c(c1)CC(C1(O)C(=O)N(C)c3ccccc31)C2=O (stereo unspecified) do in these assays?
HT1080 IDH1KD tx: 0%; TDP1 cell noCPT: inconclusive; IL1B secr inh: 0; TDP1 cell CPT: inconclusive; HT1080-NT tox: 2%

How did CC(=O)CSc1cc(C)nc2c(-c3ccccc3)c(C)nn12 do in these assays?
HT1080 IDH1KD tx: 12%; TDP1 cell noCPT: inconclusive; IL1B secr inh: 8; TDP1 cell CPT: 13%; HT1080-NT tox: 20%

What do the screens show for `Cc1cc(SCC(=O)N2CCCC2)nc2ccccc12`?
HT1080 IDH1KD tx: 0%; TDP1 cell noCPT: -13%; IL1B secr inh: -26; TDP1 cell CPT: 3%; HT1080-NT tox: 4%

Results for COC(=O)N1C(=O)[C@](c2ccsc2)(C(C)C)N1C(=O)OC ?
HT1080 IDH1KD tx: -10%; TDP1 cell noCPT: inconclusive; IL1B secr inh: -99*; TDP1 cell CPT: 15µM*; HT1080-NT tox: -3%

How did CN(C)c1ccc(CNC(=O)C2(C)Cc3c(-c4cccc(C(F)(F)F)c4)ccnc3O2)cc1 (stereo unspecified) do in these assays?
HT1080 IDH1KD tx: 18µM*; TDP1 cell noCPT: inconclusive; IL1B secr inh: 24; TDP1 cell CPT: 16µM*; HT1080-NT tox: inconclusive

Results for CCCCn1cnc2c(SCc3ccc([N+](=O)[O-])cc3)nc(N)nc21 ?
HT1080 IDH1KD tx: -1%; TDP1 cell noCPT: inconclusive; IL1B secr inh: 0; TDP1 cell CPT: 15µM*; HT1080-NT tox: -1%

How did CC1=C(NCCc2ccccc2)CCC1=O do in these assays?
HT1080 IDH1KD tx: 1%; TDP1 cell noCPT: 21µM*; IL1B secr inh: 38; TDP1 cell CPT: 21µM*; HT1080-NT tox: -1%

What do the screens show for `O=C(NN1C(=O)c2ccc(-c3ccc4c(c3)C(=O)N(NC(=O)c3cccnc3)C4=O)cc2C1=O)c1cccnc1`?
HT1080 IDH1KD tx: 2%; TDP1 cell noCPT: 4%; IL1B secr inh: 20; TDP1 cell CPT: 2%; HT1080-NT tox: 24%

Results for CC(C)(C)C1COc2ccccc2N1C(=O)c1cccc(Cl)c1 (stereo unspecified) ?
HT1080 IDH1KD tx: 17%; TDP1 cell noCPT: 23µM*; IL1B secr inh: 8; TDP1 cell CPT: inconclusive; HT1080-NT tox: 24%

Results for Cc1ccc(CNC(=O)CNC(=O)c2ccco2)cc1 ?
HT1080 IDH1KD tx: 4%; TDP1 cell noCPT: -3%; IL1B secr inh: 2; TDP1 cell CPT: 0%; HT1080-NT tox: 20%

Results for Cc1cccc(Nc2nnc(SCC(=O)NC3CCCc4ccccc43)s2)c1C (stereo unspecified) ?
HT1080 IDH1KD tx: -21%; TDP1 cell noCPT: 8.2µM*; IL1B secr inh: inconclusive; TDP1 cell CPT: 15µM*; HT1080-NT tox: -25%
